Screening results: PubChem BioAssay, National Center for Advancing Translational Sciences (NCATS)
Shown are actives, neighbours in structure and some others; about 1.3% of the full set was active somewhere.
USP1-UAF1 inh – Inhibitors of USP1/UAF1: Primary Screen; recombinant USP1/UAF1, Ub-Rhodamine cleavage fluorescence; Potency, µM (top dose mostly 57.1 µM), actives largely listed as inhibitors; hit rate 0.23% among 390,000; also: nearly all actives have a fitted effect of over 60% in size
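USP1/UAF1 complex at 1 nM was preincubated with compound for 15 min at room temperature, then Ub-Rho substrate (150nM final) was added. Fluorescence (480/540 nm) was read kinetically, 6 reads every 60 seconds.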
EPAC1 agonist – qHTS for Agonist of cAMP-regulated guanine nucleotide exchange factor 3 (EPAC1): primary screen; Rap guanine nucleotide exchange factor 3 (Homo sapiens), O95398; EPAC1 agonist qHTS, biochemical assay; response scale: 100% = response to 6.5 mM cAMP; Potency, µM (titrated, usually from 154 µM), hits mostly activators; hit rate 0.073% among 360,000; also: nearly all actives have a fitted effect of over 60% in size
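Nucleotide exchange assay: 100 nM EPAC1 with 250 nM Rap1B loaded with BODIPY-GDP and 50 uM GDP, room temperature. Fluorescence (480/540 nm) read every 5 min for 30 min; signal change normalized to 6.5 mM cAMP as full agonist.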
EPAC1 antag – qHTS for Antagonist of cAMP-regulated guanine nucleotide exchange factor 3 (EPAC1): primary screen; hit rate 0.14% among 360,000; Potency, µM (series often up to 115 µM), usual class: inhibitors; Rap guanine nucleotide exchange factor 3 (Homo sapiens), O95398; EPAC1 GEF assay, Rap1b-BODIPY-GDP exchange fluorescence; AID 720709, 2013; also: nearly all actives have a fitted effect of over 50% in size
EPAC2 antagonist – qHTS for Antagonist of cAMP-regulated guanine nucleotide exchange factor 2 (EPAC2): primary screen; Rap guanine nucleotide exchange factor 4 (Homo sapiens), Q8WZA2; EPAC2 GEF exchange of Rap1B-BODIPY-GDP, fluorescence; Potency, µM (doses to about 114 µM), actives largely listed as inhibitors; hit rate 0.18% among 360,000; also: nearly all actives have a fitted effect of over 45% in size
Target sequence (Q8WZA2 whole entry, looked up): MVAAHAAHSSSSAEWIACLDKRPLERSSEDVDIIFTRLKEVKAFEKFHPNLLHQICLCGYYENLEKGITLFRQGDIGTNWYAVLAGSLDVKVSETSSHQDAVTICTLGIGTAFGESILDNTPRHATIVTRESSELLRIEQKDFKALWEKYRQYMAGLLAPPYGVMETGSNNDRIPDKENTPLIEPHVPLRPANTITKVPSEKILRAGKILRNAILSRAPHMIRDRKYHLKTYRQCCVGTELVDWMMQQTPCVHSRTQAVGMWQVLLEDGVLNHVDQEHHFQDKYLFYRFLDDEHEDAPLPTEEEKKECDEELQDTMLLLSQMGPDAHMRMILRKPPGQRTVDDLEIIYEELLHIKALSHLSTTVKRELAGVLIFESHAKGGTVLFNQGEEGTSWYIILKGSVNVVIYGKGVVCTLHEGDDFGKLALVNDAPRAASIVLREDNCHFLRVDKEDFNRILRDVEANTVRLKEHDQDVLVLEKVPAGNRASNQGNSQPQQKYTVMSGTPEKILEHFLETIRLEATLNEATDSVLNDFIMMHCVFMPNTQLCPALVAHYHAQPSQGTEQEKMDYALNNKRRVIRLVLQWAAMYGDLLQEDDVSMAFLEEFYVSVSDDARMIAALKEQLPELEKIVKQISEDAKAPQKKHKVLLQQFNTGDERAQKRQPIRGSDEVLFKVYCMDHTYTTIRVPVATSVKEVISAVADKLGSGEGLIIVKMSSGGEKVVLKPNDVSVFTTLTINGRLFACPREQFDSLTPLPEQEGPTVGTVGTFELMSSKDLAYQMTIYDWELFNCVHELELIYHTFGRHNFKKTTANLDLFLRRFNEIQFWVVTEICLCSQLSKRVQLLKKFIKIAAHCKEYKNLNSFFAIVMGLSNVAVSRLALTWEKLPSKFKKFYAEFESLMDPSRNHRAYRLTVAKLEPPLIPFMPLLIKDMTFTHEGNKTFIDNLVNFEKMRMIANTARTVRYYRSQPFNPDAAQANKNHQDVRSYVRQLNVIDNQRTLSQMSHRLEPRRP
ALOX12 inh – Primary qHTS assay for inhibitors of human arachidonate 12S-lipoxygenase (ALOX12): Round 2; Polyunsaturated fatty acid lipoxygenase ALOX12 (Homo sapiens), P18054; purified 12hLO, xylenol orange hydroperoxide absorbance; Potency, µM (doses to about 108 µM), most hits filed as inhibitors; hit rate 1.1% among 580,000; AID 1671190, 2021
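Purified human 12hLO at 150 nM in 25 mM Hepes, 0.01% Triton X-100, pH 7.0, preincubated 15 min at room temperature with compound. Reaction started with 40 uM arachidonic acid, 30 min at room temperature. Hydroperoxide measured by Fe-xylenol orange, 573/405 nm absorbance ratio.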
EPAC2 agonist – qHTS for Agonist of cAMP-regulated guanine nucleotide exchange factor 4 (EPAC2): primary screen; EPAC2 activation, biochemical qHTS; response scale: 100% = 6.5 mM cAMP response; hit rate 0.079% among 360,000; Potency, µM (highest dose often 154 µM), most hits filed as activators; also: nearly all actives have a fitted effect of over 50% in size
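Fluorescence exchange assay: 100 nM EPAC2 with 250 nM RAP1B-BODIPY-GDP and 50 uM GDP; compounds tested as a concentration-titration series (qHTS). Loss of Rap1-bound BODIPY-GDP fluorescence read at 480/540 nm; data normalized to 6.5 mM cAMP.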
Numbers stand for hits; i = inactive; ? = inconclusive; nt = not tested or not shown. Calls follow the shape of the dose curve; as a rule, active = well fitted curve in the direction sought with a large enough effect; inconclusive = small, poorly fitted or top-dose-only effect, or another doubt; inactive = no such curve, though single readings can be large; an effect the other way counts as inactive or inconclusive.

SMILES	USP1-UAF1 inh	EPAC1 agonist	EPAC1 antag	EPAC2 antagonist	ALOX12 inh	EPAC2 agonist
CC[n+]1ccccc1/C=C1\Sc2ccc(C)cc2N1C	i	i	i	i	40µM	i
COC(=O)c1sc(-c2ccc(C(C)(C)C)cc2)cc1NC(=O)c1ccccc1C(=O)O	28µM	i	56µM	i	i	i
O=C(O)C1=C[C@H](c2ccc(Br)cc2)C[C@H](OCCCCO)O1	i	i	i	i	35µM	i
COCCn1c(C)c(C)c(S(=O)(=O)c2ccccc2)c1NC(=O)C(C)C	nt	nt	nt	nt	i	nt
CCOC(=O)N1CCN(C(=O)CN(c2ccccc2OCC)S(=O)(=O)c2ccc(C)cc2)CC1	nt	nt	nt	nt	i	nt
Cc1cc2c(C)nc(N/N=C/c3ccc([N+](=O)[O-])cc3)nc2o1	i	i	?	i	i	i
CC(=O)c1cccc(NCC(=O)Nc2ccccc2C#N)c1	nt	nt	nt	nt	i	nt
CCOc1ccccc1Nc1nc(-c2sc(NC(=O)c3ccco3)nc2C)cs1	?	i	i	i	i	i
O=C(/C=C\NCC(=O)c1ccccc1)c1ccc(F)cc1	i	i	i	i	i	i
CCn1nccc1C(=O)N1CCC2(CC1)NC(=O)N(c1ccccc1)N2	nt	nt	nt	nt	5.62µM	nt
O=C(c1cccc(F)c1)N1CCC2(CC1)NC(=O)N(c1ccccc1Cl)N2	nt	nt	nt	nt	1.3µM	nt
Cc1ccc(C(=O)N2CCC3(CC2)NC(=O)N(c2ccc(F)cc2)N3)cc1	nt	nt	nt	nt	3.2µM	nt
Cc1nn(-c2ccc(C(C)C)cc2)c(C)c1[C@@H]1C=C[C@@H](NC(=S)NC2CCCCC2)C1	nt	nt	nt	nt	40µM	nt
Cn1c(-c2c(N)n(CCc3ccccc3)c3nc4ccccc4nc23)nc2ccccc21	28.2µM	i	i	i	?	i
O=C1C(Nc2ccccc2)=C(N2CCCCC2)C(=O)c2ccccc21	25.1µM	i	i	i	i	i
O=C1CSC(c2ccc(Cl)cc2Cl)N1c1ccccn1 (centres undefined)	i	i	i	18µM	i	i
N#C/C(=C/c1ccc(Cl)cc1)c1nc(-c2ccc(Br)cc2)cs1	i	nt	nt	nt	i	nt
COc1ccc(O)c(O)c1/C=C1\[C@@H](C)CCC2C(C)(C)CCC[C@]12C (some centres undefined)	nt	nt	nt	nt	2.2µM	nt
Cc1ccc(CSC2=NS(=O)(=O)c3ccccc3N2Cc2ccccc2)cc1	nt	nt	nt	nt	i	nt
COc1ccccc1NC1(c2nnnn2-c2cccc(C)c2)CCC(C)CC1 (centres undefined)	nt	nt	nt	nt	i	nt
CC(=O)Nc1ccc(S(=O)(=O)Nc2nc3ccccc3nc2Nc2cccc(C)c2)cc1	nt	nt	nt	nt	i	nt
Clc1ccccc1C1(c2ccnc(NCc3ccccc3)n2)CCNCC1	nt	nt	nt	nt	i	nt
N#C/C(=C/c1ccc(N2CCOCC2)o1)c1ccc(Cl)cc1	28µM	i	i	i	7.9µM	i
Cc1cccc[n+]1CC(=O)N1c2ccccc2Sc2ccccc21	i	i	i	i	i	i
Cc1ccc(S(=O)(=O)SC/C=C/CSS(=O)(=O)c2ccc(C)cc2)cc1	i	i	i	i	0.708µM	i
COc1cccc(C(=O)NC2CCCC2)c1	i	i	i	i	i	i
CC[C@H](C)[C@H](NC(=O)c1ccc2nc(-n3cccc3)sc2c1)C(=O)NCc1ccccn1	nt	nt	nt	nt	i	nt
COc1ccc(Cn2c(O)c(/C=N/NC(=O)c3cccnc3)c3ccccc3c2=O)cc1	32µM	i	i	i	i	i
Cc1ccnc(N/C=C(\C#N)c2nc(-c3cccc(Br)c3)cs2)c1	22.4µM	?	i	i	i	i
COc1ccc(-c2[nH][nH]c(=O)c2NC(=O)c2ccccn2)cc1	nt	i	i	i	?	i
